# Experimental data reported in ChEMBL document CHEMBL1157539, “Thousands of chemical starting points for antimalarial lead identification” (Nature, 2010).
# Key:
# Assay type in all cases: functional
# [1] = tested on: Plasmodium falciparum; experiment: GSK_TCMDC: Inhibition of Plasmodium falciparum 3D7 in whole red blood cells, using parasite LDH activity as an index of growth. Test compounds present at 2uM
# [2] = tested on: Plasmodium falciparum; experiment: GSK_TCMDC: Inhibition of Plasmodium falciparum Dd2 in whole red blood cells, using parasite LDH activity as an index of growth. Test compounds present at 2uM
# [3] = tested on: HepG2; experiment: GSK_TCMDC: Percent inhibition of human HepG2 cell line. Test compounds present at 10uM.
Structure (SMILES),Inhibition [1] [%],Inhibition [2] [%],Inhibition [3] [%]
NC1CCN(CCNCc2cccc(-c3ccc(-c4nc5cc(C(F)(F)F)ccc5[nH]4)cc3)c2)C1.O=C(O)C(F)(F)F (centres undefined),98,75,19
COc1ccc2nccc([C@@H](O)CN3CCC(NC(=O)/C=C/c4ccc5[nH]c(=O)ccc5c4)CC3)c2c1,96,83,2
COc1cc(Nc2nccc(N3CCC(NC(=O)c4cccc(C#N)c4)C3)n2)cc(OC)c1OC (centres undefined),91,76,13
Cc1cnc(CNCc2ccc(S(=O)(=O)Nc3ccc(Oc4cccc(Cl)c4)cc3)cc2)cn1.O=C(O)C(F)(F)F,97,0,4
CCC(C)(C)C1CCc2nc(N)nc(N)c2C1.Cl (centres undefined),95,97,71
Cn1c(=O)c2nc(-c3ccc(Cl)cc3)nnc2n(CCCC#N)c1=O,99,98,6
Br.CCCCCCCN(CCCCCCC)CCNc1cc(C)nc2ccccc12,89,31,39
CN1CCN(c2nc(NCCNc3ccc([N+](=O)[O-])cc3)c3ccccc3n2)CC1,90,25,37
FC(F)(F)Oc1ccc(Nc2cc(-c3ccncc3)nc(-c3cccnc3)n2)cc1,94,52,24
Cc1cc(NCCc2ccccc2)nc(NC(=N)Nc2ccc(Cl)cc2)n1,100,100,7
CN(CCc1ccccn1)c1cccc2c1nc(-c1cccnc1)n2CCNCc1ccccc1.O=C(O)C(F)(F)F,90,97,12
CCCNCCc1ccc(NS(=O)(=O)c2cccc(-c3ccc(Cl)cc3)c2)cc1.Cl,100,36,36
CC(C)NCc1cccc(-c2cccc(-c3nc4ccccc4[nH]3)c2)c1.O=C(O)C(F)(F)F,100,22,11
CCOc1ccc2[nH]c(C)cc(=NN=Cc3cccnc3)c2c1,100,100,18
COc1cc(NC(=O)c2sc(-c3ccc(Cl)cc3)cc2NC(=O)CN2CCCC2)ccc1OCCN1CCCC1.Cl,86,79,29
COc1ccc2[nH]ccc(=NN=Cc3ccc(N(C)C)cc3)c2c1,100,95,4
CCn1ccc2c(N3CCCC3=O)cc(C(=O)N[C@@H](Cc3ccccc3)[C@H](O)CNC3CCCCC3)cc21,99,98,12
O=C(NC1CCN(Cc2ccccc2)CC1)c1ccc2c(=O)n(Cc3ccc(Cl)cc3)c(=S)[nH]c2c1,100,100,16
O=C(c1ccc(-c2ccc(-c3nc4ccccc4[nH]3)s2)cc1)N1CCCCC1CN1CCC(O)C1 (centres undefined),84,55,18
Br.CCCC1N=C(N)N=C(N)N1c1ccc(C)c(C)c1 (centres undefined),95,0,7

Structure (SMILES),Inhibition [1] [%],Inhibition [2] [%],Inhibition [3] [%]
O=C(NCc1cccc(C(F)(F)F)c1)[C@@H]1CCCN1C(=O)c1ccc(O)c(-c2ccc(Cl)c(Cl)c2)c1,99,97,0
Cc1cc(N/N=C/c2ccccc2[N+](=O)[O-])c2cccc(C)c2n1,99,100,0
O=C(O)C(F)(F)F.O=[N+]([O-])c1cccc(CNCC2CCN(Cc3ccc4ccccc4c3)CC2)c1,100,42,18
COc1ccc2c(=NN=Cc3ccccc3F)cc(C)[nH]c2c1,90,12,4
Cc1ccc(-n2nc(-c3ccccc3)c3cc(C(=O)NCCN)sc32)cc1,92,43,28
COc1ccc(Cl)cc1N1CCN(CCCNC(=O)c2ccc(-c3nc4cc(Cl)c(F)cc4[nH]3)s2)CC1,100,98,12
COc1cc(C(=O)Nc2ccc(-c3nc4ccccc4[nH]3)cc2)cc(OC)c1OC,99,33,13
COc1cc2nc(Nc3ccc4c(c3)OCCO4)nc(N)c2cc1OC.Cl,100,80,13
CN1CCC(C(=O)Nc2ccc(-c3cccc(-c4nc5cc(F)ccc5[nH]4)c3)cc2)CC1,100,5,19
O=c1cc(NCCCNCc2ccccc2-c2ccccc2)[nH]c2ccccc12,88,46,0
O=C(O)C(F)(F)F.O=S(=O)(NCCN1CCCC1)c1ccc(-c2cccc(CNCc3ccccc3)c2)s1,94,43,44
CCCCCN1CCCC(NS(=O)(=O)c2ccc(C(=O)Nc3ccc(C(F)(F)F)cc3)cc2)C1.O=C(O)C(F)(F)F (centres undefined),98,20,41
NC(=O)c1cccc(C(=O)Nc2cccc(-c3ccc(-c4nc5cc(C(F)(F)F)ccc5[nH]4)cc3)c2)c1,100,78,83
Cl.c1ccc(CN2CCN(CCNc3c4ccccc4nc4ccccc34)CC2)cc1,100,97,44
CC(C)(C)c1ccc2[nH]c(-c3ccc(/C=C/C(=O)NCc4cccc(C(F)(F)F)c4)cc3)nc2c1,93,11,31
Cc1noc(C)c1-c1cccc(CNCc2ccc(-c3ccc(-c4nc5cc(F)ccc5[nH]4)cc3)cc2)c1.O=C(O)C(F)(F)F,100,92,23
Br.N=C1c2ccccc2CN1CC(=O)c1ccc(Cl)c(Cl)c1,98,16,1
CC1(C)C=C(c2ccncc2)c2cc(Cl)ccc2O1.Cl,97,22,0
COc1c(C2CCN(CCCCNC(=O)c3ccc(-c4ccc(Cl)cc4)c(OCC(N)=O)c3)CC2)ccc2c1CCCC2,97,11,43
CCOC(=O)C(=CNc1ccc(Cc2cnc(N)nc2N)cc1CC)C(=O)OCC,87,7,47

Structure (SMILES),Inhibition [1] [%],Inhibition [2] [%],Inhibition [3] [%]
Cc1cc2nc(-c3ccc(OCC(=O)NCc4ccc(C(C)(C)C)cc4)cc3)[nH]c2cc1C,94,0,11
COc1ccc2nccc([C@@H](O)CN3CCC(NCCOc4ccncc4)CC3)c2c1.O=C(O)C(=O)O,100,0,11
Cc1cc(=NN=Cc2ccccn2)c2cc(C(F)(F)F)ccc2[nH]1,100,100,0
COc1ccc(/N=[N+](\[O-])c2ccccc2/[N+]([O-])=N/c2ccc(OC)cc2)cc1,84,29,13
CC1(C)N=C(N)N=C(N)N1OCCCCON1C(N)=NC(N)=NC1(C)C,97,95,54
CN(C)c1ccc(C=CC(=O)NC(=O)c2ccccc2O)cc1,92,97,6
CC(Nc1nc(Nc2ccc(F)cc2)nc(SCC(N)=O)n1)c1ccccc1 (centres undefined),90,87,14
O=C(/C=C/c1ccc(Cl)c(Cl)c1)NCCCCCN1CCCC(CCCNC(=O)Nc2ccc(C(F)(F)F)cc2)C1 (centres undefined),100,48,58
Cc1ccc(-c2nc(N3CCN(C(=O)c4ccco4)CC3)c3ccc(Cl)cc3n2)cc1,90,78,17
Cn1c(NC2CCN(CC3CCN(C(=O)/C=C/c4ccc(Cl)c(Cl)c4)CC3)CC2)nc2ccccc21,100,100,99
COc1ccc2ncc(F)c([C@@H](O)CN3CCC(NCc4cc5c(cn4)OCCO5)CC3)c2c1.Cl,100,98,0
c1cn(-c2ccc(CNc3nccc(Nc4ccc(OCCN5CCOCC5)cc4)n3)cc2)cn1,100,3,2
COc1ccc(CNCc2ccc(-c3ccc(-c4nc5cccc(C)c5[nH]4)s3)cc2)cc1.O=C(O)C(F)(F)F,100,89,54
Cc1cc(N2C(N)=NC(N)=NC2(C)C)ccc1Cl.Cl,95,0,66
CCc1cc(I)c2c(c1)C(NCCCNc1cc(=O)c3ccccc3[nH]1)CCN2.CS(=O)(=O)O (centres undefined),89,32,19
Cl.NC1=NC(c2ccccc2)N(OCc2ccccc2)C(N)=N1 (centres undefined),96,21,5
COc1cccc(CNC(=O)c2ccnc(-c3ccc(CNCCOc4ccccc4)cc3)c2)c1.O=C(O)C(F)(F)F,83,10,23
O=C(/C=C/c1ccc(Cl)c(Cl)c1)NCCCCCN1CC[C@H](NC(=O)/C=C/c2ccccc2)C1,93,1,10
